The panel holds about 83,000 compounds, 20% with a hit somewhere; the sample as a whole holds those more often.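 Activity criterion: percent growth below 10, measured after cells in 96-well plates were exposed to a single compound concentration for 48 hours.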 The source made the active and inactive calls.
Columns and labels:
Assay in all cases: NCI-60 one-dose screen, 48 h (100 = growth as untreated, 0 = no growth, -100 = all killed)
Details in all cases: 10 µM unless noted
[1] = test system: SR leukemia
[2] = test system: RPMI-8226 leukemia
[3] = test system: OVCAR-8 ovarian
[4] = test system: OVCAR-5 ovarian
[5] = test system: OVCAR-4 ovarian
[6] = test system: SK-OV-3 ovarian
[7] = test system: IGROV1 ovarian
[8] = test system: OVCAR-3 ovarian
[9] = test system: HS 578T breast
[10] = test system: T-47D breast
[11] = test system: BT-549 breast
[12] = test system: MDA-MB-435 melanoma
[13] = test system: SW-620 colon
[14] = test system: MCF7 breast
[15] = test system: HCT-116 colon
[16] = test system: HCC-2998 colon
[17] = test system: KM12 colon
[18] = test system: NCI/ADR-RES ovarian

Measured: growth

COC(=O)c1c2c(c(C)[n+]([O-])c1C)C(=O)C(NCc1ccc(Cl)cc1)=CC2=O
active: [8] -7.64% | [12] 9.83%
inactive: [1] 48.6% | [2] 69.8% | [3] 33.1% | [4] 97.3% | [5] 36.6% | [6] 95.8% | [7] 61.2% | [9] 92.2% | [10] 37.5% | [11] 77.9% | [13] 45.9% | [14] 35.9% | [15] 11.5% | [16] 59.6% | [17] 48.8%

Cc1ccc2c3c(c(=O)[nH]c2c1)C1(C(C#N)=C(N)O3)c2cc(Br)ccc2-c2ccc(Br)cc21
active: [3] 0.183% | [5] -50% | [7] -13.2% | [8] -40.1% | [10] -29.6% | [13] -36.5% | [14] -42.6% | [16] -4.73% | [17] 6.52%
inactive: [1] 22.2% | [2] 14.8% | [4] 18.3% | [6] 47.7% | [18] 54.1% | [11] 61.8% | [12] 42.8% | [15] 10%

C#CCn1cnc2c(Nc3cccc(NC(=O)C=C)c3)ncnc21
inactive: [1] 68.5% | [2] 81.9% | [3] 76.2% | [4] 82% | [5] 86.6% | [6] 73.5% | [7] 74.8% | [8] 88.5% | [9] 74.5% | [10] 72% | [11] 71.5% | [12] 82.6% | [13] 99.6% | [14] 80.1% | [15] 85.1% | [16] 105% | [17] 96.3%

CC1(C)CC[C@]2(C(=O)O)CC[C@]3(C)C(=CC[C@@H]4[C@@]5(C)C/C(=C/O)C(=O)C(C)(C)[C@@H]5CC[C@]43C)[C@@H]2C1
inactive: [1] 36.3% | [2] 13.2% | [3] 29.3% | [4] 81.4% | [5] 63% | [6] 89.8% | [7] 31.4% | [8] 21% | [9] 74.1% | [10] 61.9% | [11] 88.6% | [12] 69.7% | [13] 12% | [14] 29.5% | [15] 12.7% | [16] 50.5% | [17] 15.7%

O=C(Nc1ccc(-c2nc(N3CCOCC3)c3cccn3n2)cc1)Nc1cccnc1
inactive: [1] 11% | [4] 10.1% | [16] 12.9%
active: [2] -12% | [3] 1.49% | [5] -10.7% | [6] -24.2% | [7] -19.2% | [8] 4.15% | [18] 0.693% | [10] -24.8% | [11] -10.2% | [12] 3.87% | [13] 8.71% | [14] 4.54% | [15] 4.12%

O=C(/C=C(/C=C/c1cccc2[nH]ccc12)OB(F)F)/C=C/c1cccc2[nH]ccc12
inactive: [5] 11.5% | [9] 10.3%
active: [1] 3.72% | [2] -31.5% | [3] -30% | [4] -27.6% | [6] -20.7% | [7] -3.07% | [8] -25.1% | [10] 7.95% | [11] -19.5% | [12] -34.4% | [13] 1.96% | [14] 4.29% | [15] -84.7% | [16] -84.1% | [17] -17.3%

Fc1cc2c(cc1Cl)N(c1ncnc3ccc(-c4cnc5[nH]ncc5c4)cc13)CC2
inactive: [1] 57.1% | [2] 60.3% | [3] 60.9% | [4] 38.4% | [5] 66.4% | [6] 50.8% | [7] 13.2% | [8] 60.4% | [9] 25.9% | [18] 65.2% | [10] 17.8% | [12] 74.1% | [13] 80.2% | [14] 30.9% | [15] 70.3% | [16] 69.1% | [17] 77.8%

O=C(Nc1cc(Cl)ccc1O)c1ccc(Nc2ccnc(C(F)(F)F)c2)cc1
inactive: [1] 23.7% | [3] 51.8% | [4] 86.4% | [5] 43.3% | [6] 64.1% | [7] 36% | [8] 14.3% | [18] 35.1% | [11] 34.5% | [12] 51.9% | [13] 40.2% | [14] 22.3% | [15] 16% | [16] 35.1% | [17] 22.4%
active: [2] -6.66% | [10] 4.61%

C#Cc1cccc(Nc2ncnc3ccc(-c4cnc(N)nc4)cc23)c1
inactive: [1] 40.6% | [2] 22.8% | [3] 49.6% | [4] 23.1% | [5] 46.1% | [8] 24.1% | [11] 28.9% | [12] 43.2% | [14] 15.7% | [15] 47.9% | [16] 64.7% | [17] 68.6%
active: [6] -2.3% | [7] -26.3% | [9] -7.24% | [10] 5.19%

O=C(/C=C/c1ccccc1)c1cccc(OCCCOc2cccc(C(=O)/C=C/c3ccccc3)c2)c1
inactive: [3] 73.8% | [4] 111% | [5] 92.5% | [6] 109% | [7] 85.1% | [8] 78.8% | [9] 113% | [10] 72.1% | [11] 92% | [12] 101% | [13] 54.2% | [14] 11.3% | [16] 42.2% | [17] 25.7%
active: [1] 5.29% | [2] -25.7% | [15] -81.3%

CC(O)c1cnc(/C=C2\SC(=S)N(Cc3ccccc3)C2=O)s1 (stereo not drawn)
active: [2] 4.74%
inactive: [1] 32% | [3] 52.1% | [4] 90.1% | [5] 101% | [6] 95.7% | [7] 94% | [8] 53.2% | [9] 95.3% | [10] 41.7% | [11] 86.9% | [12] 25.3% | [13] 39.7% | [14] 27.4% | [15] 20.2%

C[C@@H]1CCC[C@H]1CC(N)C(=O)O (stereo partly drawn)
inactive: [1] 108% | [2] 103% | [3] 106% | [4] 105% | [5] 105% | [6] 113% | [7] 114% | [8] 117% | [18] 104% | [10] 106% | [11] 106% | [12] 98.6% | [13] 102% | [14] 91.7% | [15] 95.7% | [16] 103% | [17] 106%

CC1=Nc2cnc(Nc3ccc(OCCN4CCCC4)cc3)nc2Nc2ccccc21
inactive: [1] 58.1% | [2] 78% | [3] 80.6% | [4] 74% | [5] 62.9% | [6] 43.8% | [7] 23.1% | [8] 76.4% | [18] 82.7% | [10] 61.1% | [11] 88.2% | [12] 72.2% | [13] 68.4% | [14] 75% | [15] 73.6% | [16] 72.2% | [17] 15.2%

Clc1ccc2c(c1)N(c1ncnc3ccc(-c4cnc5[nH]ncc5c4)cc13)CC2
active: [6] -1.55% | [9] -17% | [10] 0.466%
inactive: [1] 24.3% | [2] 16.9% | [3] 30% | [4] 20.3% | [5] 26.9% | [8] 24.5% | [18] 40.4% | [11] 22.6% | [12] 31.1% | [13] 47.4% | [14] 18.2% | [15] 35.8% | [16] 36.6% | [17] 36.4%

CCCc1cc(NC)nc(S(=O)(=O)CC)n1
inactive: [1] 102% | [2] 101% | [3] 110% | [4] 101% | [5] 115% | [6] 116% | [7] 105% | [8] 119% | [18] 104% | [10] 111% | [11] 105% | [12] 104% | [13] 105% | [14] 92.1% | [15] 100% | [17] 113%

O=C(O)/C(=C\c1ccc(Cl)cc1)c1ccc(Cl)cc1
inactive: [1] 96.8% | [2] 100% | [3] 96.3% | [4] 74.1% | [5] 90.5% | [6] 111% | [8] 101% | [9] 78% | [18] 90.1% | [10] 95.9% | [11] 82% | [12] 97.2% | [13] 106% | [14] 92.9% | [15] 98.1% | [17] 97.6%

CCCCNC(=O)Oc1ccc(/C(=C(/CC)Cc2ccccc2)c2ccc(OCCN3CCCCCC3)cc2)cc1
inactive: [3] 14% | [4] 73.6% | [5] 32.9% | [6] 82.7% | [8] 72.2% | [9] 56.6% | [18] 53.8% | [11] 87.3% | [12] 61.5% | [13] 25.1% | [16] 34% | [17] 37.5%
active: [1] -24.6% | [2] -27.6% | [10] -24.9% | [14] 0.876% | [15] -76.3%

COc1ccc(-c2nc(SCC(C)C)nc(N/N=C\c3ccc(F)cc3)c2C#N)cc1
inactive: [1] 46.7% | [2] 98.2% | [3] 96.3% | [4] 95.6% | [6] 112% | [7] 80.5% | [8] 70.5% | [10] 80.7% | [12] 92.5% | [13] 67.9% | [14] 81.2% | [15] 60% | [16] 104% | [17] 97.4%
active: [5] 8.96%
